Results on ten compounds are retold here after PubChem BioAssay (NCATS).

Inconclusive results are not listed. Calls of active or inactive are those of the source. The call rests on the fitted dose curve. Numbered stars: 1 amine (or outer) side, 2 acyl side, 3 side chain; on linkers, the order of the positions; unused ones are H or OH. Bridge positions count the residues as written; N and C are the ends. Square brackets hold non-standard residues; d marks the D form. Peptide text beside a SMILES is read from it. I, II: the chains in the order shown. Actinocin(9to1) = Cc1c2oc3c(C)ccc(C(=O)[*:1])c3nc-2c(C(=O)[*:2])c(N)c1=O; NMeV = CN[C@H](C(=O)O)C(C)C; Sar = CNCC(=O)O
On the % scale 0 is the no-effect control and ±100 the full control effect; potency means the concentration at half of the fitted maximal effect.

The assay can be described thus: qHTS assay for small molecule disruptors of the mitochondrial membrane potential - 5 hr assay (AID 651755). Further: nearly all actives have a fitted effect of over 40% in size. The note with it: JC-1-type ratio dye; series mostly up to 92.2 µM; ratio change, negative = disruption: at the top concentration. The text has this:
National Center for Advancing Translational Sciences [NCATS]
NIH Chemical Genomics Center [NCGC]
National Institutes of Environmental Health Sciences [NIEHS]
National Toxicology Program [NTP]
Mitochondrial membrane potential (MMP), one of the parameters for mitochondrial function, is generated by mitochondrial electron transport chain that creates an electrochemical gradient by a series of redox reactions. This gradient drives the synthesis of ATP, a crucial molecule for various cellular processes. Measuring MMP in living cells is commonly used to assess the effect of chemicals on mitochondrial function. […] The dye accumulates in the mitochondria of healthy cells as aggregates, with red fluorescence. The mitochondrial potential collapses and the dye can no longer accumulate in the mitochondria and remains in the cytoplasm in monomers, with green fluorescence.
2,000 HepG2 cells in 5 uL/well were dispensed into black, clear-bottom 1536-well plates using a Multidrop Combi (Thermo Scientific) dispenser. The assay plates were incubated overnight at 37C to allow cells to attach to the wells, followed by the transfer of 23 nL compound or DMSO vehicle by a pin tool (Kalypsys). The plates were incubated for 5 hr at 37C and 5% CO2, followed by the addition of 5 uL of 2X Mito-MPS dye (BD Biosciences) into each well using Flying Reagent Dispenser (Aurora Discovery) and then following 30 min incubation at 37C. Fluorescence intensity (490nm excitation and 535nm emission for monomers; and 540nm excitation and 590nm emissions for aggregates) was measured using an Envision plate reader.
Take `Cc1c2oc3c(C)ccc(C(=O)N[C@@H]4C(=O)N[C@H](C(C)C)C(=O)N5CCC[C@H]5C(=O)N(C)CC(=O)N(C)[C@@H](C(C)C)C(=O)O[C@@H]4C)c3nc-2c(C(=O)N[C@@H]2C(=O)N[C@H](C(C)C)C(=O)N3CCC[C@H]3C(=O)N(C)CC(=O)N(C)[C@@H](C(C)C)C(=O)O[C@@H]2C)c(N)c1=O` (I: T[dV]P[Sar][NMeV] / II: T[dV]P[Sar][NMeV]; ester I:1-I:C, II:1-II:C; linker I:N-II:N via Actinocin(9to1)): the “ratio change, negative = disruption” value is -1.98% (inactive).

With `Oc1c(Cl)cc(Cl)cc1Sc1cc(Cl)cc(Cl)c1O`, the Potency is 13.3 µM (active).

In the case of `CCCCCCc1ccc(O)cc1O`, the Potency is 37.6 µM (active).

Consider `CC(=O)Oc1ccc(C(c2ccc(OC(C)=O)cc2)c2ccccn2)cc1`, for which the “ratio change, negative = disruption” value was -2.57% (inactive).

As to `COC1=CC(=O)C[C@@H](C)[C@]12Oc1c(Cl)c(OC)cc(OC)c1C2=O`, the “ratio change, negative = disruption” value was -0.458% (inactive).

Turning to `CC(O)C(=O)O` (stereo not given), the “ratio change, negative = disruption” value was -0.351% (inactive).

With `COc1cccc2c1C(=O)c1c(O)c3c(c(O)c1C2=O)C[C@@](O)(C(C)=O)C[C@@H]3O[C@H]1C[C@H](N)[C@H](O)[C@H](C)O1`, the Potency is 5.96 µM (active).

Turning to `CC(C)(C)CC(C)(C)c1ccc(OCCOCC[N+](C)(C)Cc2ccccc2)cc1`, the “ratio change, negative = disruption” value was 7.19% (inactive).

As to `Oc1ccc(O)cc1`, the “ratio change, negative = disruption” value was 1.15% (inactive).

For `COc1cccc2c1C(=O)c1c(O)c3c(c(O)c1C2=O)C[C@@](O)(C(=O)CO)C[C@@H]3O[C@H]1C[C@H](N)[C@H](O)[C@H](C)O1`, the Potency is 2.66 µM (active).
